The whole screen tested about 1,900 compounds, of which about 1,200 (63%) were called active.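 The calls were made as follows: active = mean activation above the mean of solvent-only control wells plus 3 SD (cut at about 22% in these data); inactive = the rest.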 The set was probably picked from earlier hits. This excerpt belongs to a sample that is enriched for actives.
test: frataxin GAA30 reporter activation – cell-based, luminescence, HEK293, lucGAA30, triplicate, counter-screen for GAA850 frataxin promoter activator project, confirmation (AID 588350); settings: HEK293 lucGAA30 FXN promoter luciferase, 24 h; at 6 µM; hits give high values;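 also: counterscreen of GAA850 promoter hits where activity marks nonselective or luminescence artifacts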

Row | SMILES | activation
1 | CC(C)(C)c1ccc(OC(=O)N2CCCCC2)cc1 | 101% (active)
